Test results as given in PubChem BioAssay (NCATS).
Results filed as inconclusive are left out. The source made the active and inactive calls. The call rests on the fitted dose curve; in most records, active means well fitted inhibition curve with a large enough effect; inconclusive means small, poorly fitted or top-dose-only effect; inactive means flat fitted curve, though single readings scatter.

Assays:
PC49 = assay: qHTS profiling for inhibitors of Plasmodium falciparum proliferation (AID 504749);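 further: 0% = DMSO vehicle and full inhibition = artemisinin control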; conditions: P. falciparum in erythrocytes, SYBR Green DNA, 72 h; series mostly up to 28.7 µM
Summary of the method: (§1)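 SYBR Green fluorescence of parasite DNA, read after lysis and overnight dark incubation, measured growth over 72 h in erythrocyte culture at 0.3% parasitemia and 2.5% hematocrit. Data normalised to DMSO and 0.29 uM artemisinin, with plate-drift correction.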

SC27B = assay: as above; conditions: P. falciparum in erythrocytes, SYBR Green DNA, 72 h; series mostly up to 28.7 µM
Summary of the method: as §1

TAB109 = assay: as above; conditions: P. falciparum in erythrocytes, SYBR Green DNA, 72 h; series mostly up to 28.7 µM
Summary of the method: as §1

TAB113 = assay: as above; conditions: P. falciparum in erythrocytes, SYBR Green DNA, 72 h; series mostly up to 28.7 µM
Summary of the method: as §1

TAB165 = assay: as above; conditions: P. falciparum in erythrocytes, SYBR Green DNA, 72 h; series mostly up to 28.7 µM
Summary of the method: as §1

W2 = assay: as above; conditions: P. falciparum in erythrocytes, SYBR Green DNA, 72 h; series mostly up to 28.7 µM
Summary of the method: as §1

CRL-7250 = normal cell line; assay: Cytotoxic Profiling of Annotated Libraries Using Quantitative High-Throughput Screening (AID 1296008); conditions: Five cell lines viability, CellTiter-Glo ATP luminescence, 48-72 h; hits give low values; on max response: on the % scale 0 is the no-effect control and ±100 the full control effect
Summary of the method: (§2)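 Cytotoxicity was measured as CellTiter-Glo ATP luminescence, read after 10 min at room temperature. Compound treatment of the cells lasted 48 or 72 hr at 37 degrees Celsius in a qHTS format.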

HEK293 = assay: as above; conditions: Five cell lines viability, CellTiter-Glo ATP luminescence, 48-72 h; hits give low values
Summary of the method: as §2

HaCat [1] = assay: as above; conditions: Five cell lines viability, CellTiter-Glo ATP luminescence, 48-72 h; hits give low values
Summary of the method: as §2

KB-3-1 = assay: as above; conditions: Five cell lines viability, CellTiter-Glo ATP luminescence, 48-72 h, hits give low values
Summary of the method: as §2

NIH3T3 = assay: as above; conditions: Five cell lines viability, CellTiter-Glo ATP luminescence, 48-72 h; hits give low values
Summary of the method: as §2

HACAT [2] = assay: qHTS assay to identify novel small-molecules to repurpose for Merkel cell carcinoma treatment (AID 1296009); conditions: MCC and control cell lines, CellTiter-Glo viability, 72 h; at 44.8 µM (top of the series) unless noted; on activity change, negative = cytotoxicity: on the % scale 0 is the no-effect control and ±100 the full control effect
Summary of the method: (§3)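 Cell viability, measured as CellTiter-Glo luminescence, was normalized between DMSO and no-cell wells. The cells had been exposed to 8- or 11-point compound dilutions for 72 hr at 37 degree celsius.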

MCC-13 = assay: as above; conditions: MCC and control cell lines, CellTiter-Glo viability, 72 h; series mostly up to 46 µM
Summary of the method: as §3

MCC-26 = assay: as above; conditions: MCC and control cell lines, CellTiter-Glo viability, 72 h; series mostly up to 46 µM
Summary of the method: as §3

MKL-1 = assay: as above; conditions: MCC and control cell lines, CellTiter-Glo viability, 72 h; series mostly up to 46 µM
Summary of the method: as §3

MKL-2 = assay: as above; conditions: MCC and control cell lines, CellTiter-Glo viability, 72 h; series mostly up to 46 µM
Summary of the method: as §3

UISO = assay: as above; conditions: MCC and control cell lines, CellTiter-Glo viability, 72 h; series mostly up to 46 µM
Summary of the method: as §3

WaGa = assay: as above; conditions: MCC and control cell lines, CellTiter-Glo viability, 72 h; series mostly up to 46 µM
Summary of the method: as §3
Further: nearly all actives have a fitted effect of over 60% in size.

Cn1c(=O)c2c(ncn2CCO)n(C)c1=O
inactive: Potency (PC49) | Potency (SC27B) | Potency (TAB109) | Potency (TAB113) | Potency (TAB165) | Potency (W2) | max response (CRL-7250) -4.29% | max response (HEK293) -4.8% | outcome (HaCat [1]) | max response (KB-3-1) -5.28% | max response (NIH3T3) -3.21% | outcome (HACAT [2]) | outcome (MCC-13) | outcome (MCC-26) | outcome (MKL-1) | outcome (MKL-2) | outcome (UISO) | outcome (WaGa)

CC(=O)SC[C@@H](Cc1ccccc1)C(=O)NCC(=O)OCc1ccccc1
inactive: Potency (PC49) | Potency (SC27B) | Potency (TAB109) | Potency (TAB113) | Potency (TAB165) | Potency (W2) | outcome (CRL-7250) | max response (HEK293) -5.72% | outcome (HaCat [1]) | max response (KB-3-1) 6.03% | max response (NIH3T3) -11.9% | outcome (HACAT [2]) | outcome (MCC-13) | outcome (MCC-26) | outcome (MKL-1) | outcome (MKL-2) | outcome (UISO) | outcome (WaGa)

COc1ccc(C(=O)NCc2ccc(OCCN(C)C)cc2)cc1OC
inactive: Potency (PC49) | Potency (SC27B) | Potency (TAB109) | Potency (TAB113) | Potency (TAB165) | Potency (W2) | outcome (CRL-7250) | max response (HEK293) -0.933% | outcome (HaCat [1]) | max response (KB-3-1) 3.28% | max response (NIH3T3) -3.79% | outcome (HACAT [2]) | outcome (MCC-13) | outcome (MCC-26) | outcome (MKL-1) | outcome (MKL-2) | outcome (UISO) | outcome (WaGa)

Cc1c(Cn2ccnc2)c2ccccc2n1CCC(=O)O
inactive: Potency (PC49) | Potency (SC27B) | Potency (TAB109) | Potency (TAB113) | Potency (TAB165) | Potency (W2) | max response (CRL-7250) 0.62% | max response (HEK293) 1.95% | outcome (HaCat [1]) | max response (KB-3-1) -18.7% | max response (NIH3T3) 3.45% | outcome (HACAT [2]) | outcome (MCC-13) | outcome (MCC-26) | outcome (MKL-1) | outcome (MKL-2) | outcome (UISO) | outcome (WaGa)

CC(=O)NS(=O)(=O)c1ccc(N)cc1
inactive: Potency (PC49) | Potency (SC27B) | Potency (TAB109) | Potency (TAB113) | Potency (TAB165) | Potency (W2) | max response (CRL-7250) -3.19% | max response (HEK293) -5.52% | outcome (HaCat [1]) | max response (KB-3-1) 3.12% | max response (NIH3T3) -1.48% | outcome (HACAT [2]) | outcome (MCC-13) | outcome (MCC-26) | outcome (MKL-1) | outcome (MKL-2) | outcome (UISO) | outcome (WaGa)

COc1ccc(Cc2cnc(N)nc2N)cc1OC
inactive: Potency (PC49) | Potency (SC27B) | Potency (TAB109) | Potency (TAB113) | Potency (TAB165) | Potency (W2) | max response (CRL-7250) -8.49% | max response (HEK293) 2.64% | outcome (HaCat [1]) | max response (KB-3-1) -1.92% | max response (NIH3T3) -0.487% | outcome (HACAT [2]) | outcome (MCC-13) | outcome (MCC-26) | outcome (MKL-1) | outcome (MKL-2) | outcome (UISO) | outcome (WaGa)

O=C(O)CCC(=O)O
inactive: Potency (PC49) | Potency (SC27B) | Potency (TAB109) | Potency (TAB113) | Potency (TAB165) | Potency (W2) | max response (CRL-7250) 3.26% | max response (HEK293) 3.09% | outcome (HaCat [1]) | max response (KB-3-1) 7.68% | max response (NIH3T3) -0.925% | outcome (HACAT [2]) | outcome (MCC-13) | outcome (MCC-26) | outcome (MKL-1) | outcome (MKL-2) | outcome (UISO) | outcome (WaGa)

Nc1ccncc1N
inactive: Potency (PC49) | Potency (SC27B) | Potency (TAB109) | Potency (TAB113) | Potency (TAB165) | Potency (W2) | max response (CRL-7250) -6.31% | max response (HEK293) -11.7% | outcome (HaCat [1]) | max response (KB-3-1) 10.8% | max response (NIH3T3) -1.29% | outcome (HACAT [2]) | outcome (MCC-13) | outcome (MCC-26) | outcome (MKL-1) | outcome (MKL-2) | outcome (UISO) | outcome (WaGa)

NC(N)=NCCN1CCCCCCC1
inactive: Potency (PC49) | Potency (SC27B) | Potency (TAB109) | Potency (TAB113) | Potency (TAB165) | Potency (W2) | max response (CRL-7250) -19.7% | max response (HEK293) 0.733% | outcome (HaCat [1]) | max response (KB-3-1) 18.1% | max response (NIH3T3) 4.36% | outcome (HACAT [2]) inactive [at 0.588 µM] | activity change, negative = cytotoxicity (MCC-13) 12.6% [at 0.597 µM] | activity change, negative = cytotoxicity (MCC-26) 12.5% [at 0.597 µM] | activity change, negative = cytotoxicity (MKL-1) 13.2% [at 0.597 µM] | activity change, negative = cytotoxicity (MKL-2) 3.8% [at 0.597 µM] | activity change, negative = cytotoxicity (UISO) 18% [at 0.597 µM] | activity change, negative = cytotoxicity (WaGa) 12.9% [at 0.597 µM]

C=CCNC(N)=S
inactive: Potency (PC49) | Potency (SC27B) | Potency (TAB109) | Potency (TAB113) | Potency (TAB165) | Potency (W2) | max response (CRL-7250) -5.07% | max response (HEK293) -1.79% | outcome (HaCat [1]) | max response (KB-3-1) -9.92% | max response (NIH3T3) 4.81% | outcome (HACAT [2]) | outcome (MCC-13) | outcome (MCC-26) | outcome (MKL-1) | outcome (MKL-2) | outcome (UISO) | outcome (WaGa)

Cc1c(N(C)C)c(=O)n(-c2ccccc2)n1C
inactive: Potency (PC49) | Potency (SC27B) | Potency (TAB109) | Potency (TAB113) | Potency (TAB165) | Potency (W2) | outcome (CRL-7250) | max response (HEK293) -3.5% | outcome (HaCat [1]) | max response (KB-3-1) -5.96% | max response (NIH3T3) 4.65% | outcome (HACAT [2]) | outcome (MCC-13) | outcome (MCC-26) | outcome (MKL-1) | outcome (MKL-2) | outcome (UISO) | outcome (WaGa)

C=CCSCC1Nc2cc(Cl)c(S(N)(=O)=O)cc2S(=O)(=O)N1 (stereo not drawn)
inactive: Potency (PC49) | Potency (SC27B) | Potency (TAB109) | Potency (TAB113) | Potency (TAB165) | max response (CRL-7250) -2.06% | max response (HEK293) 2.45% | outcome (HaCat [1]) | max response (KB-3-1) -3.75% | max response (NIH3T3) 4.06% | outcome (HACAT [2]) | outcome (MCC-13) | outcome (MCC-26) | outcome (MKL-1) | outcome (MKL-2) | outcome (UISO) | outcome (WaGa)

CN/C(=C\[N+](=O)[O-])NCCSCc1csc(CN(C)C)n1
inactive: Potency (PC49) | Potency (SC27B) | Potency (TAB109) | Potency (TAB113) | Potency (TAB165) | Potency (W2) | max response (CRL-7250) -2.16% | max response (HEK293) -19.8% | outcome (HaCat [1]) | max response (KB-3-1) 8.03% | max response (NIH3T3) 0.469% | outcome (HACAT [2]) | outcome (MCC-13) | outcome (MCC-26) | outcome (MKL-1) | outcome (MKL-2) | outcome (UISO) | outcome (WaGa)
